Only some compounds are listed: those with a hit (about 5.8% of all), similar ones and a draw of the others.
RORgamma inh – qHTS for inhibitors of ROR gamma transcriptional activity; Drosophila S2 Gal4-RORgamma UAS-luciferase reporter, 20 h; Potency, µM (titrated, usually from 53.6 µM), for the others: at the top dose activity change, negative = inhibition, usual class: inhibitors; 310,000 compounds, 5.4% hits; AID 2551, 2010; further: potency means the concentration at half of the fitted maximal effect; on the % scale 0 is the no-effect control and ±100 the full control effect; nearly all actives have a fitted effect of over 60% in size
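Using a luciferase readout, inhibitors were identified by reduced reporter activity in Drosophila cells coexpressing a copper-inducible Gal4–ROR gamma fusion and UAS-driven Photinus luciferase, incubated 20 hr after 700 uM copper sulfate.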
uPA generation – qHTS for Inhibitors of Cell Surface uPA Generation | cell surface uPA generation assay, qHTS | Potency, µM (titrated, usually from 38.3 µM), without a hit: top-dose activity change, negative = inhibition, actives largely listed as inhibitors | 330,000 compounds, 0.31% hits | AID 540303, 2011; active means well fitted inhibition curve with a large enough effect; inconclusive means small, poorly fitted or top-dose-only effect; inactive means no such curve, though single readings can be large or run the other way; tested in mouse RAW 264.7 cells; further: potency means the concentration at half of the fitted maximal effect; on the % scale 0 is the no-effect control and ±100 the full control effect; nearly all actives have a fitted effect of over 55% in size
TRPV1 agonist – HTS Assay for Compounds that Act as Agonists of the Vanilloid Receptor 1; TRPV1-expressing cells, Fluo-8 calcium influx, agonist mode; activation, % at 8.33 µM; AID 540275, 2011; 320,000 compounds, 0.19% hits; in the data active means activation above about 80%; inconclusive means between about 30% and that limit; further: 0% is about no effect
Target sequence (Q8NER1 whole entry, looked up): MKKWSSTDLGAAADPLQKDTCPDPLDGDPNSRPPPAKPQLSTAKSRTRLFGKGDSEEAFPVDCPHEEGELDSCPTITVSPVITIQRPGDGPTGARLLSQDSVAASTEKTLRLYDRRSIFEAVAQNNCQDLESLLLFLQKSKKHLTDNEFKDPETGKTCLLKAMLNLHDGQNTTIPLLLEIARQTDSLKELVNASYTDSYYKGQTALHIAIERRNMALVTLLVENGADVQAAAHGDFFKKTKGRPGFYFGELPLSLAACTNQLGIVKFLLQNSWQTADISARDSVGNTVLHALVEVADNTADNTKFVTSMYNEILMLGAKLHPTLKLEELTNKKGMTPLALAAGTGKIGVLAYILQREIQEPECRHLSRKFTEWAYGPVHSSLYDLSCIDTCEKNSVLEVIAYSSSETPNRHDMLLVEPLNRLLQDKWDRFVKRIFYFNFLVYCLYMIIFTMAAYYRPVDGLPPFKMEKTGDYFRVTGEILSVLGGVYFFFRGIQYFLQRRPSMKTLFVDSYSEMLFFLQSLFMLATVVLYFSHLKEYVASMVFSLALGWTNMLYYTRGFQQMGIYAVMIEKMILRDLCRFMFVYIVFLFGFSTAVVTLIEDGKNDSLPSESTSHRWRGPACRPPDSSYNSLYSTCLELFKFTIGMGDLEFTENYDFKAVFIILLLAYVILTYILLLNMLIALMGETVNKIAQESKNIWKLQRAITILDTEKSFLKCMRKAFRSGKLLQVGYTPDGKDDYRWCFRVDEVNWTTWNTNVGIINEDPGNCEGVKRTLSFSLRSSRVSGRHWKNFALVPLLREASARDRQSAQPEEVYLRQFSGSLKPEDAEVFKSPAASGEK
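TRPV1-expressing cells were cultured overnight at 35.5C and loaded with Fluo-8 calcium dye for 40 to 90 min at room temperature. After a 10 s baseline, compound was added and calcium influx was read kinetically for 3 min (ex 480/em 520 nm).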
VP16 counter – VP16 counterscreen qHTS for inhibitors of ROR gamma transcriptional activity; Drosophila S2 Gal4-VP16 UAS-luciferase, luminescence, 20 h; Potency, µM (highest dose often 53.6 µM), for the others: at the highest dose activity, negative = inhibition, hits mostly inhibitors; 310,000 compounds, 3.5% hits;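 further: Gal4-VP16 expression switched on by copper sulfate through the metallothionein promoter; potency means the concentration at half of the fitted maximal effect; on the % scale 0 is the no-effect control and ±100 the full control effect; nearly all actives have a fitted effect of over 50% in size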
TRPV1 PAM – HTS Assay for Compounds that Act as Potentiators of the Vanilloid Receptor 1 | potentiation, % at 8.33 µM | AID 540277, 2011 | TRPV1-expressing cells, Fluo-8 calcium influx, capsaicin EC20 potentiation | 320,000 compounds, 0.02% hits | Transient receptor potential cation channel subfamily V member 1 (Homo sapiens), Q8NER1; in the data active means potentiation above about 80%; inconclusive means between about 30% and that limit; further: 0% is about no effect
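Cells expressing TRPV1 were dye-loaded with Fluo-8 and read kinetically: 10 s baseline, 3 min after compound (agonist portion), then 2 min after EC20 capsaicin (allosteric enhancer portion). Calcium-bound dye fluorescence at 480/520 nm.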
* marks the source's active call; other numbers are inactive results; ? = inconclusive; nt = no result given; [ ] = dose if it differs, or a comment. Unless noted, the call rests on the fitted dose curve; in most records, active means well fitted curve in the direction sought with a large enough effect; inconclusive means small, poorly fitted or top-dose-only effect, or another doubt; inactive means no such curve, though single readings can be large; an effect the other way counts as inactive or inconclusive.

SMILES	RORgamma inh	uPA generation	TRPV1 agonist	VP16 counter	TRPV1 PAM
CC(C)C(=O)Nc1ccccc1-c1nc2ccccc2[nH]c1=O	nt	6%	-4	nt	5
Cc1nc2ccc(NC(=O)Cc3ccc4c(c3)OCCO4)cc2s1	30%	1%	-3	15%	5
COc1ccc(OC)c(NC(=O)c2c(NC(=O)CNCc3ccco3)sc3c2CCC3)c1	?	2%	10	2.2µM*	8
CCc1cc(C(=O)N/N=C/c2ccc(O)cc2O)c2ccccc2n1	11µM*	-18%	-3	?	-31
CC(=O)Nc1ccc(N=NC2C(=O)N(C(N)=S)N=C2C)cc1 (stereo unspecified)	5µM*	9%	1	8.9µM*	-2
COc1cc(OC)c2c(=O)c(O)c(-c3ccc(OC)c(OC)c3)oc2c1	2.8µM*	nt	nt	?	nt
CC(C)CC(=O)NC(=S)Nc1ccccn1	-121%	2%	-2	20µM*	?
N=c1c(S(=O)(=O)c2ccccc2)cc2c(=O)n3ccccc3nc2n1Cc1ccco1	?	4%	-1	?	-17
COc1nc(N)c(C#N)c(-c2ccc(N(C)CCC#N)cc2)c1C#N	17%	8%	-1	1%	?
COC(=O)c1nn(-c2ccccc2)c(Cl)c1/C=N/OCc1ccc(Cl)cc1Cl	-1%	-4%	0	-9%	-8
COCCNC(=O)/C(=C/c1ccccc1Cl)c1ccccc1	1%	-3%	6	4%	6
COc1ccc(NC(=O)CCCN2C(=O)CN(C)C2=O)cc1Cl	nt	-9%	0	nt	-4
Cc1ccc(Cl)cc1NC(=O)CSC(N)=O	?	-7%	1	?	26
CC(=O)Nc1sc2c(c1-c1nc3ccccc3s1)CN(C(C)C)CC2	nt	2µM*	nt	nt	nt
N=C(N)SCc1cn(-c2ccccc2)nc1-c1ccc(Br)cc1	11µM*	5%	0	?	-1
COc1cccc(/C=N/Nc2nn3cnnc3c3ccccc23)c1O	1.4µM*	-9%	0	2.8µM*	18
CN(C(=S)Nc1ccc(F)cc1)C(c1ccccc1)c1ccccc1	11µM*	-2%	22	?	10
CC1CCC2C(=O)OC(CN=[N+]=[N-])CN2C1c1ccc(Br)cc1 (stereo unspecified)	-6%[10 µM]	nt	nt	6%[10 µM]	nt
Cc1ccc(NC(=S)NC(=O)c2c(-c3ccccc3Cl)noc2C)cc1	4µM*	2%	6	11µM*	1
O=C(Nc1ccccc1)c1ccc(COc2ccccc2)cc1	-1%	10%	13	-2%	-2
COc1ccc(CCN(C)C(=S)NC(=O)c2ccc(F)cc2Cl)cc1OC	1.6µM*	-4%	2	4µM*	1
CCC(C)Sc1ccc([C@H]2N[C@@](CC(C)C)(C(=O)OC)[C@H]3C(=O)N(CC)C(=O)[C@@H]23)cc1 (stereo partly specified)	nt	0%	87*	nt	2
Cc1ccc(-n2cc(C(C)(C)C)[nH]c2=S)cc1	2.2µM*	-2%	-1	6.3µM*	0
S=C(N/N=C/c1ccc2c(c1)OCO2)NC1CC2CCC1C2 (stereo unspecified)	4.5µM*	12%	14	3.2µM*	5
c1ccc(-n2ncc3c(N4CCN(c5ccccn5)CC4)nc(N4CCCCCC4)nc32)cc1	?	nt	-5	-14%	10
C/C(=N\Nc1nccnc1Cl)c1ccc(Cl)c(Cl)c1	?	-4%	-4	?	-27
S=C1NCN(Cc2ccco2)CN1c1ccccc1	?	20%	0	-5%	-11
COc1ccccc1N1CCN(Cc2ccc(O)c3ncccc23)CC1	0.5µM*	nt	-8	?	6
COc1ccccc1NS(=O)(=O)c1ccc(NN=C2CCCC2)c([N+](=O)[O-])c1	?	-7%	2	18µM*	16

Compound activity (PubChem)
